Results taken from PubChem BioAssay (NCI).
Compounds without any hit were thinned out: in the full panel of roughly 83,000, 20% have a hit.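 A percent growth of 40 corresponds to 60% growth inhibition; 0 means no net growth; -100 means all cells died. Active threshold: below 10.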 Unmarked numbers belong to inactive results. The source made the active and inactive calls.

Columns and labels:
Experiment in all cases: NCI-60 one-dose screen, 48 h (100 = growth as untreated, 0 = no growth, -100 = all killed)
Conditions in all cases: 10 µM unless noted
NCI-H23 lung = system: NCI-H23 lung
NCI-H226 lung = system: NCI-H226 lung
NCI-H322M lung = system: NCI-H322M lung
HOP-62 NSCLC = system: HOP-62 NSCLC
NCI-H460 lung = system: NCI-H460 lung
HOP-92 NSCLC = system: HOP-92 NSCLC
NCI-H522 lung = system: NCI-H522 lung
A549/ATCC NSCLC = system: A549/ATCC NSCLC
786-0 renal = system: 786-0 renal
COLO 205 colon = system: COLO 205 colon
DU-145 prostate = system: DU-145 prostate
K-562 leukemia = system: K-562 leukemia
MALME-3M melanoma = system: MALME-3M melanoma
MDA-MB-231 breast = system: MDA-MB-231 breast
RXF 393 renal = system: RXF 393 renal
SF-268 CNS = system: SF-268 CNS
SF-295 CNS = system: SF-295 CNS
SF-539 CNS = system: SF-539 CNS
UACC-257 melanoma = system: UACC-257 melanoma
M14 melanoma = system: M14 melanoma

Structure (SMILES)	growth (NCI-H23 lung) [%]	growth (NCI-H226 lung) [%]	growth (NCI-H322M lung) [%]	growth (HOP-62 NSCLC)	growth (NCI-H460 lung)	growth (HOP-92 NSCLC)	growth (NCI-H522 lung) [%]	growth (A549/ATCC NSCLC) [%]	growth (786-0 renal)	growth (COLO 205 colon) [%]	growth (DU-145 prostate) [%]	growth (K-562 leukemia) [%]	growth (MALME-3M melanoma)	growth (MDA-MB-231 breast)	growth (RXF 393 renal)	growth (SF-268 CNS)	growth (SF-295 CNS) [%]	growth (SF-539 CNS)	growth (UACC-257 melanoma) [%]	growth (M14 melanoma)
O=C1c2ccccc2-c2c1c1c(NCCCO)nc3ccccc3c1n2Cc1ccccc1	35.1	21.5	29.6	-35.5% (active)	-29% (active)	-33.4% (active)	23.3	16	-74.3% (active)	62	13.2	16.9	-54.6% (active)	-2.22% (active)	-52.2% (active)	-5.13% (active)	23.1	-49.2% (active)	56.5	-53% (active)
CCCC1C(C(=O)OCC)=C(N)Oc2cc(O)ccc21 (stereo not given)	90.7	78.9	109	76.7%	93.1%	74.8%	77.2	101	95.1%	96.3	103	85.6	98.8%	93.6%	131%	104%	102	93.8%	104	90.5%
Cc1cc(Nc2cccc(C(F)(F)F)c2)n2c(nc3ccccc32)c1C#N	25.1	40.1	36.9	53.6%	17%	-2.32% (active)	20.7	43.7	58.9%	36.9	53.9	22.1	60.6%	54.2%	61.3%	51.3%	53.9	40.9%	11.9	54.4%
FCc1nc2nc(Cl)c(Cl)nc2[nH]1	99.3	104	113	94.8%	108%	81.2%	95.9	98.9	103%	109	104	93	97.3%	128%	105%	94.9%	93.7	100%	99.2	107%
NC(=O)CN1CCN(c2ccccc2Cl)CC1	99.7	102	94.3	104%	111%	103%	92.3	111	91.6%	110	108	97.2	104%	102%	112%	106%	97.9	107%	107	102%
O=C1CCCN1c1cccc2cccnc12	92.9	98.8	102	94.4%	102%	103%	96	99	97.5%	108	111	96.4	109%	99%	102%	97.9%	102	98.9%	102	103%
COc1ccc(/C=N/C2=C(C#N)C(c3ccccc3[N+](=O)[O-])c3ccc4ccccc4c3O2)cc1 (stereo not given)	79	70.4	90.6	103%	91.4%	97.1%	88.1	99.8	101%	104	100	80.2	89.8%	77.7%	109%	87.4%	94.9	97.3%	102	90.4%
NNC(=O)/C(=C\c1ccc([N+](=O)[O-])cc1)CC(=O)c1ccc(Cl)c(Cl)c1	91.6	69.2	84.3	83.3%	90.5%	103%	77.2	78.9	92.9%	100	88.7	88.8	94.3%	89%	97.8%	65.1%	93.6	98.1%	91.1	85.6%
